# According to PubChem BioAssay (Tox21):
# The source holds several records for some structures; these can differ, active in one and inactive in another. Active and inactive are the calls of the source. A call without a number means that no potency is given here. The call rests on the fitted dose curve; in most records, active means well fitted curve in the direction sought with a large enough effect in the signal ratio in the repeat runs (not every such curve was filed as active); inconclusive means weak or mixed curves, or effect the other way; inactive means no such curve, though single readings can be large or run the other way; the % refers to the signal ratio.
# Target: Estrogen receptor (Homo sapiens) (UniProt P03372)
# Sequence (P03372 whole entry, looked up): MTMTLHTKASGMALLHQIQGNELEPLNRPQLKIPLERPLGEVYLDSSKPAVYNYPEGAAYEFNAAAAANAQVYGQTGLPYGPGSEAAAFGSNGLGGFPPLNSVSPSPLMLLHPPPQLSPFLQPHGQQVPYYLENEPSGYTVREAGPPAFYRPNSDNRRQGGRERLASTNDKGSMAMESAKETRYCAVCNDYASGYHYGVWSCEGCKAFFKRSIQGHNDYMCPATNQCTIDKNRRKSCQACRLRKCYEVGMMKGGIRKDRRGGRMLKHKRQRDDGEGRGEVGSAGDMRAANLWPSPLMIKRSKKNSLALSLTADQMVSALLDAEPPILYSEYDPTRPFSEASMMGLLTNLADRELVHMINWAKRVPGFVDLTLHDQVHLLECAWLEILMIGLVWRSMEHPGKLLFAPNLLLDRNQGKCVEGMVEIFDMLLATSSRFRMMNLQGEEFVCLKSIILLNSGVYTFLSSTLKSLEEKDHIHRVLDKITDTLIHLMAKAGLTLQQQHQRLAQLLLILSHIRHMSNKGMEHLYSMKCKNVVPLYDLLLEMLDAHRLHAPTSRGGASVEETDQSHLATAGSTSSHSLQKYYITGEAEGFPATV
# Assay: qHTS assay to identify small molecule antagonists of the estrogen receptor alpha (ER-alpha) signaling pathway (AID 743069)
# Settings: HEK293 ER-alpha-UAS-bla, beta-lactamase ratio, antagonist mode; series mostly up to 69.4 µM
# Description: National Center for Advancing Translational Sciences [NCATS]
# NIH Chemical Genomics Center [NCGC]
# U.S. Environmental Protection Agency [EPA]
# National Institutes of Environmental Health Sciences [NIEHS]
# National Toxicology Program [NTP]
# U.S. Food and Drug Administration [FDA]
# Estrogen receptor (ER), a nuclear hormone receptor, plays an important role in development, metabolic homeostasis and reproduction. Two subtypes of ER, ER-alpha and ER-beta have similar expression patterns with some uniqueness in both types. Endocrine disrupting chemicals (EDCs) and their interactions with steroid hormone receptors like ER causes disruption of normal endocrine function. To identify the compounds that inhibit ER signaling, an ER-alpha-UAS-bla GripTiteTM cell line (Invitrogen, Carlsbad, CA, USA) containing a beta-lactamase reporter gene under the control of an Upstream Activator Sequence (UAS) stably integrated into HEK293 cells was used to screen the Tox21 10K compound library.
# Tox21 Assay Protocol Summary:
# ER-alpha-bla cells were cultured in assay medium containing 2% charcoal stripped FBS overnight in the culture flasks before the assay was performed. The cells were dispensed at 5,000 cells/5 uL of assay medium per well into black wall/clear-bottom 1536-well plates using a Multidrop Combi (ThermoFisher Scientific, Waltham, MA) dispenser. After the assay plates were incubated at a 37C and 5% CO2 for 4 hr, 23 nL of compounds dissolved in DMSO, positive controls or DMSO only was transferred to the assay plate by a Pintool station (Kalypsys, San Diego, CA), followed by addition of 1 uL of 17beta-estradiol in assay medium using a Flying Reagent Dispenser (Aurora Discovery, San Diego, CA). The plates were incubated at 37C and 5% CO2 for 18 hr. Then 1 uL of LiveBLAzerTM B/G FRET substrate was added using a Flying Reagent Dispenser, the plates were incubated at room temperature for 2 hours, and fluorescence intensity was measured by an Envision plate reader (PerkinElmer, Shelton, CT).
# Potency means the concentration at half of the fitted maximal effect.
row,SMILES,Potency
1,c1ccc2sc(SN(C3CCCCC3)C3CCCCC3)nc2c1,inactive
2,CC(=O)Nc1cc(S(=O)(=O)O)cc2cc(S(=O)(=O)O)c(N=Nc3ccccc3)c(O)c12,inactive
3,Nc1nnc(-c2ccc([N+](=O)[O-])o2)o1,inactive
4,C=C1c2cccc(O)c2C(O)=C2C(=O)[C@]3(O)C(O)=C(C(N)=O)C(=O)[C@@H](N(C)C)[C@@H]3[C@@H](O)[C@H]12,inactive
5,CC(=O)N/N=C/c1ccc([N+](=O)[O-])o1,inactive
6,C=CC(C)(CCC=C(C)C)OC(=O)CC(C)C (stereo not given),inactive
7,Cc1ccco1,inactive
8,O=C1c2ccccc2C(=O)c2c(O)c(O)cc(O)c21,inactive
9,O=c1[nH]c2ccc(Cl)cc2o1,inactive
10,N#CCc1ccc(Cl)cc1Cl,inactive
11,CC(C)=CC(=O)C=C(C)C,inactive
12,CN1C(=O)OC(C)(C)C1=O,inactive
13,Cc1cscn1,inactive
14,CCCC(=O)C(=O)O,inactive
15,C=C/C(C)=C/C/C=C(\C)CCC=C(C)C,inactive
16,C=COCC(C)C,inactive
17,COc1cc(C(=O)NCCCCCC(=O)O)cc(OC)c1OC,inactive
18,CN1CCCC(n2nc(Cc3ccc(Cl)cc3)c3ccccc3c2=O)CC1 (stereo not given),inactive
19,CCCCCCC(C)(C)C(=O)O,inactive
20,O=C1c2ccccc2C(=O)N1CCc1noc(-c2ccc(CN3CCCCCC3)s2)n1,inactive

row,SMILES,Potency
1,CCN(CC)CCNC(=O)COc1ccc(OC)cc1,inactive
2,CCC1(CO)COCOC1,inactive
3,O[C@@H]1CO[C@H]2[C@@H]1OC[C@@H]2O,inactive
4,CO[C@]1(NC(=O)CSC(F)F)C(=O)N2C(C(=O)O)=C(CSc3nnnn3CCO)CO[C@H]21,inactive
5,O=C(Cn1ccnc1[N+](=O)[O-])NCCO,inactive
6,CC(C)=CCC/C(C)=C/CC/C(C)=C/CCC(=O)OC/C=C(\C)CCC=C(C)C,inactive
7,Nc1cccc2c1CN(C1CCC(=O)NC1=O)C2=O (stereo not given),inactive
8,O=C(OC(=O)c1ccccc1)c1ccccc1,inactive
9,Brc1cc(Br)c(Oc2cc(Br)c(Br)cc2Br)cc1Br,inactive
10,CCn1cc(C(=O)O)c(=O)c2cc(F)c(N3CCNCC3)cc21,inactive
11,Clc1ccc(Nc2nnc(Cc3ccncc3)c3ccccc23)cc1,26.8 µM [inconclusive] (active) and inactive
12,Brc1cc2ccccc2c2ccccc12,inactive
13,Cc1c(C)c2c(c(C)c1OC(=O)CCC(=O)OCCO)CC[C@@](C)(CCC[C@H](C)CCC[C@H](C)CCCC(C)C)O2,9.52 µM [inconclusive] (active)
14,COc1cc(C(=O)NC2CCN(C)CC2)ccc1Nc1ncc2c(n1)N(C1CCCC1)CC(F)(F)C(=O)N2C,1.59 µM [inconclusive] (active)
15,CCC(C)(C)OC,inactive
16,CCOC(=O)c1ccccc1C(=C1C=C(Br)C(=O)C(Br)=C1)c1cc(Br)c(O)c(Br)c1,5.8 µM [inconclusive] (active)
17,C=C(C)[C@@H]1CCC2=CCC[C@@H](C)[C@]2(C)C1,inactive
18,C[C@@H]1CC(=O)NN=C1c1ccc(NN=C(C#N)C#N)cc1,inactive
19,CCC(=O)OC,inactive
20,Oc1c(I)cc(I)c2cccnc12,6.01 µM [cytotoxic] (active)
